Potency data for 6 compounds are collected here from PubChem BioAssay (NCATS).

Molecules are shown by their SMILES. Inconclusive results are not listed. Active and inactive are the calls of the source. Unless noted, the call rests on the fitted dose curve; in most records, active means well fitted curve in the direction sought with a large enough effect; inconclusive means small, poorly fitted or top-dose-only effect, or another doubt; inactive means no such curve, though single readings can be large; an effect the other way counts as inactive or inconclusive.

Test [1] is described as follows: qHTS for Inhibitors of Plasmodium falciparum (CP250) proliferation (AID 504320). The method in brief:
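Erythrocytes infected with P. falciparum line (0.3% parasitemia, 2.5% hematocrit final) incubated with compounds 72 h at 37 °C, 5% CO2; SYBR Green lysis buffer added, fluorescence read next day. Normalized to 0.29 uM artemisinin and DMSO.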
(In general: qHTS replaces the single test concentration by a dilution series.)

Test [2] concerns the target Atrial natriuretic peptide receptor 1 (Homo sapiens) (UniProt P16066). As to the kind of experiment: Natriuretic polypeptide receptor (hNpr1) antagonism - Pilot CMLD screen (AID 1347052; calls by dose curve;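 further: HEK293 cells with hNpr1 stimulated by hNppA peptide at 0.1 nM; cGMP level read as GloSensor luciferase luminescence after agonist stimulation; series mostly up to about 9.2 µM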).
Test [3] concerns the target N-terminal Xaa-Pro-Lys N-methyltransferase 1 (Homo sapiens) (UniProt Q9BV86). The experiment in a line: qHTS Assay for Inhibitors of N-terminal methyltransferase 1 (NTMT1): LOPAC validation of the NTMT1 SAHH-coupled ThioGlo3 Assay (AID 1347143).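 Further: SAH from peptide methylation measured as thiol fluorescence via SAHH coupling and ThioGlo3; potency means the concentration at half of the fitted maximal effect; nearly all actives have a fitted effect of over 70% in size.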 The essentials:
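Inhibition of NTMT1 methylation of peptide SPKRIA is followed by converting SAH with SAHH and labelling the released thiol with ThioGlo3. Plates are read at 340/450nm before and 30 min after reagent addition, both at room temperature.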

Sequence of Atrial natriuretic peptide receptor 1 (Homo sapiens) (P16066 whole entry, looked up): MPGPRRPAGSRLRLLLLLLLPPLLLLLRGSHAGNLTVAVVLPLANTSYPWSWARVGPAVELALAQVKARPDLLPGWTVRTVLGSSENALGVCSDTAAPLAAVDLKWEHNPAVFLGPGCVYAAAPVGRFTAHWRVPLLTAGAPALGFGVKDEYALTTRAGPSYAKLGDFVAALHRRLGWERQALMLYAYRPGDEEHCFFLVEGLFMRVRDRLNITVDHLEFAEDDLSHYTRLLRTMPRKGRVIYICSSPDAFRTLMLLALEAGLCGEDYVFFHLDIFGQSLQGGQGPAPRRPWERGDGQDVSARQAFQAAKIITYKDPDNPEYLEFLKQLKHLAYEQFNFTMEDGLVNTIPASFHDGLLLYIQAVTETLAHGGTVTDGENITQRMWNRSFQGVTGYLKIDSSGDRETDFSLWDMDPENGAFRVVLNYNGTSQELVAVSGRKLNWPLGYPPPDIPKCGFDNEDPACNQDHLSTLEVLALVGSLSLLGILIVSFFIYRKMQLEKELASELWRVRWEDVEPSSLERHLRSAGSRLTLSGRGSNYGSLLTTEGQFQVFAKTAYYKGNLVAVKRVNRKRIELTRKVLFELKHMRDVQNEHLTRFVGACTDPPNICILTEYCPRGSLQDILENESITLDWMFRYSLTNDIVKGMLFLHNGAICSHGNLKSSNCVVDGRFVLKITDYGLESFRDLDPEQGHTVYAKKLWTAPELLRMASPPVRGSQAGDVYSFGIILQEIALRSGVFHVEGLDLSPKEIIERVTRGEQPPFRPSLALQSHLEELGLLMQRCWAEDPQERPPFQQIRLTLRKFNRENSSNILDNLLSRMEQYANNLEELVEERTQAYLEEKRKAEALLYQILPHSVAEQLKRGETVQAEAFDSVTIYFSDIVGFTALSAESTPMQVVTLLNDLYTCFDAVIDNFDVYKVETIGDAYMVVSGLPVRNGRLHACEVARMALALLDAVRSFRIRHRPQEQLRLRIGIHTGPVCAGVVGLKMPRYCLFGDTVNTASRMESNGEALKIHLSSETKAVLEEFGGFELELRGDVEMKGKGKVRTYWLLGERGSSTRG
Sequence of N-terminal Xaa-Pro-Lys N-methyltransferase 1 (Homo sapiens) (Q9BV86 whole entry, looked up): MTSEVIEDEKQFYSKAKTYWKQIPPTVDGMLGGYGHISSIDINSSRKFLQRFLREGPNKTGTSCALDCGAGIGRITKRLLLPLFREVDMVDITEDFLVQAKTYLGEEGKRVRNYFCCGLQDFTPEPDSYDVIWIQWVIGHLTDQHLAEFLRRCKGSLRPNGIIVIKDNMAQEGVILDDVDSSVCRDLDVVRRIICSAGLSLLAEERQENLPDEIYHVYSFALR

Take `C[C@@H]1[C@H](c2ccccc2)c2cc3ccccc3nc2C(=O)C[C@@H]1C(=O)N1CCCC1`: the Potency result in test [1] and in test [2] was “inactive” each time.
With `COC1=CC2C(=O)C([C@@H]3c4ccccc4C[C@]23C)C1(O)c1cccc(OC)c1` (stereo partly specified), the Potency entry in test [1] and in test [2] was “inactive” throughout.
Turning to `COc1cc2c(cc1OC)[C@@H]1O[C@](c3ccsc3)(C2)Oc2c1c(=O)oc1ccc(F)cc21`, the Potency entry in test [1] and in test [2] was “inactive” each time.
As for `COc1cccc([C@@H]2Oc3ccc(OC)cc3C(=O)[C@@H]2O)c1`, the Potency entry in test [1] and in test [2] was “inactive” throughout.
Turning to `N.N.N.N.N.N.N.N.N.N.N.N.N.N.O.O.[Cl-].[Cl-].[Cl-].[Cl-].[Cl-].[Cl-].[Ru+4].[Ru+5].[Ru+5]`, the Potency in test [3] was 44.7 µM (active).
In the case of `CC1(C)O[C@@H](C(O)(c2ccccc2)c2ccccc2)[C@H](C(O)(c2ccccc2)c2ccccc2)O1`, the Potency entry in test [1] and in test [2] was “inactive” in each case.
